HTT aggregate: mutant huntingtin aggregation inhibition | Potency, µM (highest dose often 46.1 µM), for the others: at the top dose activity change, negative = inhibition, actives largely listed as inhibitors | hit rate 1.1% among 220,000 | PC12 HttQ103-GFP aggregates, Acumen cytometry, 40 h; further: on the % scale 0 is the no-effect control and ±100 the full control effect; nearly all actives have a fitted effect of over 60% in size
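PC12 cells stably carrying ecdysone-inducible HTT exon 1 Q103–GFP were induced with tebufenozide (100 nM final) and treated with library compounds in titration. GFP aggregates in lysates were counted by laser scanning cytometry.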
Tau fluor cs: counter-screen for tau fibril formation inhibitors | hit rate 0.93% among 280,000 | Potency, µM (highest dose often 57.7 µM), without a hit: at the top dose activity change, negative = decrease | tau K18 P301L Alexa594 fluorescence, heparin fibrillization; further: on the % scale 0 is the no-effect control and ±100 the full control effect; nearly all actives have a fitted effect of over 55% in size
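Human K18 P301L tau (15 uM unlabeled plus 0.24 uM Alexa 594-labeled, final) in 100 mM sodium acetate pH 7 was mixed with compound and 20 uM heparin and incubated 6 hr at 37 C.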
Tau ThT inhib: blocks human tau fibril formation measured by thioflavin T. hit rate 2.1% among 270,000. Potency, µM (doses to about 57.4 µM), for inactives: at the highest dose activity, negative = inhibition, hits mostly inhibitors. recombinant tau K18 P301L, heparin-induced fibrillization, ThT fluorescence. P10636. AID 1460; further: on the % scale 0 is the no-effect control and ±100 the full control effect; nearly all actives have a fitted effect of over 55% in size
Target sequence (P10636 561-689 P618L limits assumed): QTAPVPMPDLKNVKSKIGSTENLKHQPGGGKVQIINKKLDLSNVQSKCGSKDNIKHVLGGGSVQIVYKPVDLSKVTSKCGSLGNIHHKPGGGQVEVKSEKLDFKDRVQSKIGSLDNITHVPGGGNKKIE
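Fibril formation assay: tau K18 P301L at 15 uM with trace Alexa 594 label, heparin inducer 20 uM, pH 7 sodium acetate buffer, 37 C for 6 hr; endpoint ThT signal.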
HTT ATP protect: cytoprotection in Huntington HTT-Q103 PC12 cell model. PC12 HTT-Q103 induced, cytoprotection, ATP luminescence, 40 h. Potency, µM (titrated, usually from 56.4 µM), inactives show cytoprotection (ATP increase), most hits filed as activators. hit rate 0.14% among 230,000. AID 1471; further: % of control where 0% means no effect; nearly all actives have a fitted effect of over 45% in size
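Stable PC12 Q103-GFP cells in serum-supplemented, phenol red-free DMEM; induction by tebufenozide at 100 nM final; compound dose series; cell viability quantified luminescently from ATP.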
Tau fibril FP: blocks human tau fibril formation measured by polarization | hit rate 0.39% among 280,000 | P10636 | AID 1468 | K18 P301L tau heparin fibrillization, Alexa594 FP, 6 h | Potency, µM (series often up to 57.7 µM), inactives show at the top dose activity, negative = inhibition, most hits filed as inhibitors; further: on the % scale 0 is the no-effect control and ±100 the full control effect; nearly all actives have a fitted effect of over 55% in size
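Recombinant K18 P301L […], labeled with Alexa 594 at 0.24 uM over 15 uM unlabeled; heparin inducer 20 uM final; 37 C, 6 hr; FP endpoint.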
Active calls of the source: *; ? = inconclusive; . = not tested or not shown; ! = not confirmed by another sample; [ ] = remark or other dose. This is a sample that favours compounds with a hit; in the whole collection about 3.7% have one here. The call rests on the fitted dose curve; in most records, active means well fitted curve in the direction sought with a large enough effect; inconclusive means small, poorly fitted or top-dose-only effect, or another doubt; inactive means no such curve, though single readings can be large; an effect the other way counts as inactive or inconclusive. Potency means the concentration at half of the fitted maximal effect.

SMILES	HTT aggregate	Tau fluor cs	Tau ThT inhib	HTT ATP protect	Tau fibril FP
NC1=N[C@H](c2ccc(Cl)cc2)N(c2ccc(S(=O)(=O)Nc3ncccn3)cc2)C(N)=N1	.	.	.	13.4%[10 µM]	.
CC(=O)N1CCn2c3c(c4cc(C)ccc42)CCCC31 (stereo not given)	14.6%[9.22 µM]	-19.1%	-18.5%	8.7%[10 µM]	9.7%
COc1ccccc1/C=C/C(=O)/C=C/c1ccccc1O	28.1%[9.22 µM]	-27.7%	14.1µM*	2.6%[10 µM]	?
CC(=O)N1CCn2c3c(c(=O)c4cc(C)ccc42)CCC31 (stereo not given)	-6.4%	?	25.1µM*	-8.7%	?
O=C1C=CC(O)(c2cc(=O)c3c(O)cc(O)cc3o2)C=C1	?	-25.1%	12.6µM*	.	11.2µM*
CCc1nc(Nc2ccc(N3CCN(C(C)=O)CC3)cc2)c2oc3ccccc3c2n1	?	?	12.6µM*	-117.9%	16.5%
COc1ccc2c(c1)CC/C(=C\Nc1ccc3c(c1)OCO3)C2=O	-4.7%	14.1µM*[quencher]	1.26µM*	-88.6%	?
O=S(=O)(Nc1cc2nc3ccccc3nc2n1Cc1ccccc1)c1ccc(Cl)cc1	?	14.1µM*[quencher]	?	-44.1%[10 µM]	?
Cc1cccc(Nc2nnc(SCC(=O)Nc3cccc(S(=O)(=O)N4CCCCC4)c3)s2)c1	11.8%	12.6µM*[quencher]	-10.5%	-0.1%[10 µM]	-25.3%
O=C(CNc1ccccc1)N/N=C/c1ccc2c(c1)OCO2	-15.4%	-12.8%	?	-14.1%[10 µM]	6.1%
Cc1ccc(O)c(N=Cc2cc(Cc3ccccc3)cc([N+](=O)[O-])c2O)c1	8.4%[9.22 µM]	?	8.91µM*	-31.3%[1.9 µM]	?
COC(=O)/C=C\c1cc(O)ccc1O	.	-27.3%	?	-83.2%	0.2%
COc1ccccc1NC(=S)N/N=C1\CC(C)(C)Oc2ccc(O)cc21	-7.3%	?	?	12.2%	?
CCN(CC)c1ccc(NC(=O)c2ccc3c(c2)c(C)c(C)n3C)cc1	-32.0%	?	3.98µM*	-98.0%	12.1%
COc1ccc(CC(=O)Nc2ccc3nc(Nc4cccc(Cl)c4)cc(C)c3c2)cc1OC	.	2.51µM*[quencher]	?	.	?
CC(=O)/C(N=Nc1cc(C)ccc1O)=C(\C)O	-6.1%[9.22 µM]	-12.3%	-5.4%	16.0%[10 µM]	-6.5%
CC(=O)Nc1cc(OC(C)=O)c2nonc2c1OC(C)=O	7.08µM*	?	1.12µM*	-118.6%	2µM*
O=C(CSc1nc2ccccc2n1Cc1cccc(Cl)c1)N1CCN(c2ccc(F)cc2)CC1	.	-22.9%	?	.	-0.8%
Cc1ccc(N2C(=O)C(Cl)=C(Nc3c(C)n(C)n(-c4ccccc4)c3=O)C2=O)cc1	3.5%	-26.6%	28.2µM*	8.3%[10 µM]	?
COC(=O)c1cc(C)[nH]c2c(C)cc3nc4ccccc4c3c12	2.1%[9.22 µM]	25.1µM*[quencher]	?	-20.3%[10 µM]	?
CCOC(=O)c1c(-c2ccc(C)cc2)csc1NC(=O)c1cc(=O)c2cc(C)ccc2o1	.	-24.1%	25.1µM*	.	?
COc1ccc(/C=N\Nc2ccc([N+](=O)[O-])cc2[N+](=O)[O-])c(C(=O)O)c1OC	-7.5%[9.22 µM]	-29.0%	14.1µM*	6.6%[10 µM]	-6.7%
CCNc1ncc2nc(-c3ccc(Cl)cc3)c(=O)n(Cc3ccc(F)cc3)c2n1	.	.	.	4.9%	.
N#C/C(=C/c1ccc(O)c(O)c1)C(=O)OC/C=C/c1ccccc1	.	11.2µM*[quencher]	11.2µM*	-26.5%	?
Cc1ccc(C(c2cccc(Br)c2)c2c(C)[nH]c3ccccc23)s1 (stereo not given)	.	5.62µM*[quencher]	?	.	?
SMILES	HTT aggregate	Tau fluor cs	Tau ThT inhib	HTT ATP protect	Tau fibril FP
CCCn1c(/C=N/Nc2nc3ccccc3[nH]2)nc2ccccc21	15.8µM*	?	?	-9.2%[10 µM]	?
O=C(/C=C/c1ccco1)Nc1ccc(C(=O)N2CCOCC2)cc1	-14.8%	0.5%	-11.9%	21.3%[0.074 µM]	-4.9%
Cc1ccc(Cn2c(=O)c3cccnc3n(CC(=O)Nc3cccc(C(F)(F)F)c3)c2=O)cc1	5.1%	-10.2%	13.4%	8.5%[10 µM]	17.8µM*!
O=C(O)c1ccc(NC2=C(Cl)C(=O)c3ccccc3C2=O)cc1	?	1.78µM*[quencher]	1.41µM*	-96.7%[10 µM]	3.55µM*
CSc1nnc2n(C3CCCCC3)c(=O)c3c4c(sc3n12)CCCC4	-4.0%	-2.0%	-1.2%	-2.3%	4.1%
NC(=O)N/N=C/c1c(Sc2nnnn2-c2ccccc2)nc2ccccn2c1=O	11.7%[9.22 µM]	-20.5%	?	4.47µM*	?
Cc1c(C(=O)Nc2cccc(F)c2)oc2c1-c1nn(Cc3c(F)cccc3Cl)cc1CC2	.	-4.2%	-0.5%	.	-8.4%
CNC(=O)/C(C#N)=c1\s/c(=C/C(=O)OC)c(=O)n1-c1ccccc1	-8.4%	1.1%	-13.6%	-14.6%	-8.9%
COc1ccc(N2C(=O)C(Cl)=C(Oc3cccc(OC)c3)C2=O)cc1	?	-18.6%	14.1µM*	?	22.4µM*
Oc1ccc(N2CCN(C(=S)NCCc3ccccc3)CC2)cc1	-29.6%	-26.8%	14.1µM*	-71.9%	13.3%
COc1ccccc1NS(=O)(=O)c1cc(NC(=O)c2[nH]c(C)c(C(C)=O)c2C)ccc1N1CCOCC1	-4.0%[9.22 µM]	12.6µM*[quencher]	-12.0%	-29.4%[10 µM]	?
CNc1cc([N+](=O)[O-])ccc1N/C=C/C(=O)c1ccc2c(c1)OCO2	21.0%	-26.8%	3.55µM*	.	8.2%
COc1cc(OC)cc(C(=O)Oc2ccc(/C=N/Nc3nc4ccccc4s3)cc2OC)c1	?	10µM*[quencher]	?	-10.5%[10 µM]	1.0%
CCN1CCN(CCNC(=O)C2CCCN(Cc3nc(-c4cccc(Cl)c4)oc3C)C2)CC1 (stereo not given)	?	-8.0%	-11.0%	-33.7%	3.1%
CC(C)Cn1c(/C=C/c2ccccc2)nc2ccccc21	?	-9.6%	-17.8%	-4.7%[10 µM]	-1.0%
COc1ccc(N/C=C2\CCOC2=O)cc1	9.5%[9.22 µM]	0.3%	-21.9%	9.4%	0.7%
COc1ccc(-c2cnc(N)nc2-c2ccc(OC)cc2O)cc1	11.2µM*	?	-17.8%	?	-1.2%
CCC1CN(C(=O)Nc2cccc3c2CCCC3)c2cc(C)ccc2O1 (stereo not given)	.	-6.8%	-8.5%	.	9.9%
COc1ccc(N2CCN(S(=O)(=O)c3ccc(OC)c(-c4noc(C)n4)c3)CC2)cc1	.	-10.3%	?	.	-3.7%
CCc1cc(C(=O)N=Nc2c(O)[nH]c3c(Br)cc(Br)cc23)c2ccccc2n1	?	?	7.08µM*	-22.8%[10 µM]	-1.3%
COC(=O)c1ccccc1S(=O)(=O)N1CCc2nc(-c3ccc(OC)cc3C)c3c(c2C1)CO[C@@H](c1ccccc1)C3	.	2.5%[11.6 µM]	12.1%[11.5 µM]	11.6%[10 µM]	7.4%[11.6 µM]
CCOC(=O)c1c(C)[nH]c(CCC(=O)Nc2cc(C)cc(C)c2)c1C	.	?	-17.4%	.	15.0%
Cc1cc2ccccc2c[n+]1CC(O)C[n+]1cc2ccccc2cc1C	.	.	.	-6.9%[10 µM]	.
COc1ccc(Oc2nc3c(c(=O)n(C)c(=O)n3C)n2Cc2ccccc2)cc1	0.1%[9.22 µM]	-6.6%	-8.9%	6.6%	-15.0%
Cc1ccc(N2NC(C)(c3cccs3)NC2=S)cc1 (stereo not given)	18.7%	?	15.8µM*	-24.1%[10 µM]	-8.3%
CN1CCc2nc3sc(C(=O)Nc4c(F)cccc4F)c(N)c3cc2C1	.	?	?	.	-0.8%
